{"source": "PubChem BioAssay", "note": "Unmarked numbers belong to inactive results. The rule behind the calls is not given here.", "data": [{"molecular_target": "L-lactate dehydrogenase (Plasmodium falciparum (isolate CDC / Honduras)) (UniProt Q27743)", "sequence (Q27743 whole entry, looked up)": "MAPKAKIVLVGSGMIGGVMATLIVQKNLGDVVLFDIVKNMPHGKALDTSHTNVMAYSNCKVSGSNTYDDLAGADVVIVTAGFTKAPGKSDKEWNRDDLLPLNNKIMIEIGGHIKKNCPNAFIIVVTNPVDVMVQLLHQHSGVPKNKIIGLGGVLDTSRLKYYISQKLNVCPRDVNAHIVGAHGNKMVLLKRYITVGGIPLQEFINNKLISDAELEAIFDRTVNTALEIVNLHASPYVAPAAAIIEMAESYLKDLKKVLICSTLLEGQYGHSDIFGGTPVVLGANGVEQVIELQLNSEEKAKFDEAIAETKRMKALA", "experiment": "PfLDH activity inhibition – cell lysate, 3D7 strain, counter-screen for P. falciparum growth inhibition project (AID 2304);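 note: 0% = vehicle and 100% = reference inhibitor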", "conditions": "P. falciparum 3D7 crude extract, LDH APAD/NBT absorbance; at 2 µM; stronger effect = higher value", "units": {"inhibition": "%"}, "values": [{"smiles": "Cn1nc(C(F)(F)F)c(-c2ccc(F)cc2)c1NC(=O)Nc1ccccc1", "inhibition": 6}, {"smiles": "CC(C)Cn1c(N)cc(=O)n(C)c1=O", "inhibition": 3}, {"smiles": "O=C(Cn1c(CCc2cccc(F)c2F)nc(=O)c2ccccc21)N(CCCN1CCCCC1)Cc1ccc(-c2ccc(C(F)(F)F)cc2)cc1", "inhibition": -2}, {"smiles": "CCOc1cc(C)ccc1C1CCN(CCCCNC(=O)c2nc(-c3ccc(C(F)(F)F)cc3)[nH]c2C)CC1", "inhibition": -5}, {"smiles": "Cc1sc2nc(CN3CCCC3)nc(-n3c(NCCO)nc4ccccc43)c2c1C", "inhibition": -2}, {"smiles": "Fc1cccc(CNc2ncc(-c3ccsc3)c(-c3nccs3)n2)c1", "inhibition": 0}, {"smiles": "O=C(/C=C/c1ccc(Cl)c(Cl)c1)NCCCCCCN1CCCN(C(=O)Nc2ccc(F)c(Cl)c2)CC1", "inhibition": 0}, {"smiles": "Cc1ccc(C(=O)N2CCN(Cc3nccs3)CC2)cc1", "inhibition": 0}, {"smiles": "O=C(c1ccccc1)N(Cc1ccccc1-c1ccc(CNCCc2ccccc2)cc1)C1CCN(Cc2ccccc2)CC1", "inhibition": -7}, {"smiles": "CC(=O)N(C)c1cccc(C(=O)Nc2cccc(-c3ccc(-c4nc5ccc(C(F)(F)F)cc5[nH]4)cc3)c2)c1", "inhibition": -2}, {"smiles": "Nc1nc(N)c2c(ccc3c2ccn3CCCC2CCCNC2)n1", "note": "(stereo not drawn)", "inhibition": -4}, {"smiles": "COc1cc(C(C)C)nc2ccc(NC(=O)c3ccc(C(=O)Nc4ccc5nc(C(C)C)cc(OC)c5c4)cc3)cc12", "inhibition": 0}, {"smiles": "COc1cccc(C(=O)[C@H]2C[C@@H]2CN(C)CC(O)c2cc(C)c(OC)cc2C)c1", "note": "(stereo partly drawn)", "inhibition": 2}, {"smiles": "Cc1sc(C)c(CNCCCNc2cc(=O)c3ccccc3[nH]2)c1Br", "inhibition": -2}, {"smiles": "CC(C)Cn1cc(C2CCN(CCN3CCC(CNC(=O)c4ccc(NC(=O)c5cc(Cl)cc(Cl)c5)cc4)CC3)CC2)c2ccccc21", "inhibition": -2}, {"smiles": "CC(C)c1sc(-c2ccc(C(C)(C)C)cc2)nc1C(=O)NCCCN1CCCC1=O", "inhibition": 1}, {"smiles": "COC(=O)C(C)(C)Cc1c(SC(C)(C)C)c2cc(C(C)C)ccc2n1Cc1ccc(Cl)cc1", "inhibition": 0}, {"smiles": "COc1cc(/C=C/C(=O)NCC(CCNc2cc(=O)c3ccccc3[nH]2)NCc2cc(Br)cc(Br)c2)cc(OC)c1", "note": "(stereo not drawn)", "inhibition": -4}, {"smiles": "CCC(C)CN1C(=O)C(c2ccccc2)(c2ccccc2)N=C1N", "note": "(stereo not drawn)", "inhibition": 4}, {"smiles": "CCOc1ccc(-c2nonc2NC(=O)c2ccccc2Cl)cc1OCC", "inhibition": 4}, {"smiles": "Cc1noc(C)c1-c1cccc(CNCc2ccc(-c3cccc(-c4nc5ccc(C(F)(F)F)cc5[nH]4)c3)cc2)c1", "inhibition": 3}, {"smiles": "COc1c(C2CCN(CCCCNC(=O)c3cc(-c4ccc(C#N)cc4)n[nH]3)CC2)ccc2c1CCCC2", "inhibition": -6}, {"smiles": "COc1ccc2nccc(NC(=O)N3CCC(NCCOc4cc(F)cc(F)c4)CC3)c2n1", "inhibition": -2}, {"smiles": "CC(=O)c1cc(N2CCCC2)ccc1N", "inhibition": -2}, {"smiles": "C=C(C)Cn1cc(C2CCN(CCN3CCC(CNC(=O)c4ccc(-c5ccc(C#N)cc5)cc4)CC3)CC2)c2ccccc21", "inhibition": -3}, {"smiles": "O=C(Nc1ccc(-c2ccc(-c3nc4ccc(C(F)(F)F)cc4[nH]3)s2)cc1)c1cnc[nH]1", "inhibition": 5}, {"smiles": "O=C(/C=C/c1ccc(CNCCN2CCOCC2)cc1)NCCc1ccccc1", "inhibition": -2}, {"smiles": "CCCCN1CCCC[C@H]1[C@@H](O)c1ccnc2ccc(OCC)cc12", "inhibition": -2}]}]}
